Test results: ChEMBL document CHEMBL1157539, “Thousands of chemical starting points for antimalarial lead identification” (Nature, 2010)

Columns and labels:
Type in all cases: functional
Plasmodium falciparum [1] = test: GSK_TCMDC: Inhibition of Plasmodium falciparum 3D7 in whole red blood cells, using parasite LDH activity as an index of growth. Test compounds present at 2uM
Plasmodium falciparum [2] = test: GSK_TCMDC: Inhibition of Plasmodium falciparum Dd2 in whole red blood cells, using parasite LDH activity as an index of growth. Test compounds present at 2uM
HepG2 = test: GSK_TCMDC: Percent inhibition of human HepG2 cell line. Test compounds present at 10uM.

Row | Structure (SMILES) | Inhibition (Plasmodium falciparum [1]) | Inhibition (Plasmodium falciparum [2]) | Inhibition (HepG2)
1 | Cc1cccc2nc(-c3ccc(-c4cccc(CNCCCN5CCCC5=O)c4)cc3)[nH]c12.O=C(O)C(F)(F)F | 96% | 3% | 6%
2 | Cc1cc(C)nc(-n2[nH]c(C)c(Cc3ccc(C(C)(C)C)cc3)c2=O)n1 | 88% | 61% | 0%
3 | Cc1cc(O)c(-c2cc(C(=O)Nc3cccnc3)[nH]n2)cc1C | 97% | 97% | 12%
4 | COc1cc(C(C)C)ccc1N1CCN(CCCCNC(=O)c2ccc(NC(=O)c3ccc(Cl)cc3)cc2)CC1 | 98% | 81% | 25%
5 | O=C(N[C@@H](CC1CCCCC1)C(=O)NCCN1CCCC1)c1ccc(O)c(-c2ccc(Cl)c(Cl)c2)c1 | 99% | 99% | 16%
6 | CC(CN(C)C)C(=O)Nc1cccc(-c2ccc(-c3nc4cc(C(F)(F)F)ccc4[nH]3)cc2)c1 (centres undefined) | 99% | 97% | 26%
7 | Br.CC(C)Oc1ccc(CCCON2C(=N)N=C(N)NC2(C)C)cc1 | 96% | 94% | 66%
8 | COc1cccc(-c2[nH]c3ccccc3c2CN2CCC(c3c(C)cccc3C)CC2)c1 | 99% | 24% | 32%
9 | Cc1nnsc1C(=O)Nc1cccc(-c2ccc(-c3nc4cccc(C)c4[nH]3)s2)c1 | 100% | 44% | 46%
10 | CC(C)(C)CC(=O)Nc1ccc(Nc2cc(-c3ccncc3)cc3ncc(C(N)=O)cc23)cc1 | 97% | 85% | 5%
11 | Nc1ccc(-c2ccc3ccnc(N)c3c2)cc1 | 100% | 68% | 38%
12 | COc1csc2cc(Br)ccc12 | 100% | 0% | 6%
13 | CN(C)c1cccc2c1nc(-c1ccco1)n2CCNCc1ccccc1.O=C(O)C(F)(F)F | 98% | 97% | 0%
14 | CNc1ccc(CNCc2cccc(-c3ccc(-c4nc5ccccc5[nH]4)cc3)c2)cc1.O=C(O)C(F)(F)F | 100% | 80% | 18%
15 | Cc1[nH]c(-c2ccc(F)cc2)cc1C(=O)NC1CCN(Cc2ccccc2)CC1 | 84% | 9% | 6%
16 | COc1ccc2ncc(F)c(CCN3CCC(NCc4cc(OC)c5c(c4)OCCO5)CC3)c2n1.Cl | 100% | 53% | 0%
17 | CCOC(=O)C1CCN(CCOc2cc(NC(=O)/C=C/c3ccccc3Cl)ccc2Br)CC1.O=C(O)C(=O)O | 87% | 29% | 6%
18 | Cc1cc(C)c2oc(-c3cccc(NC(=O)c4ccc([N+](=O)[O-])o4)c3C)nc2c1 | 90% | 67% | 0%
19 | CN(C(=O)/C=C/c1cc(C(F)(F)F)ccc1F)C1CCN(CCCCCNC(=O)/C=C/c2ccc(Cl)c(Cl)c2)CC1 | 100% | 68% | 71%
20 | Cc1nnsc1C(=O)Nc1cccc(-c2cccc(-c3nc4cccc(C)c4[nH]3)c2)c1 | 99% | 80% | 22%
21 | COc1ccc(NC(=O)[C@H](CC(C)C)Nc2ccnc(NCCc3ccc(F)cc3)n2)cc1.O=C(O)C(F)(F)F | 86% | 22% | 0%

Row | Structure (SMILES) | Inhibition (Plasmodium falciparum [1]) | Inhibition (Plasmodium falciparum [2]) | Inhibition (HepG2)
22 | CCOc1ccc2c(=NN=Cc3ccccn3)cc(C)[nH]c2c1 | 98% | 1% | 19%
23 | CC(=O)NCCNc1cc(N2CCc3ncnc(Nc4ccc(OCc5c(F)cccc5F)c(Cl)c4)c3C2)ncn1 | 100% | 100% | 55%
24 | COc1ccc(OC)c(Cc2cnc3nc(N)nc(N)c3c2C)c1 [PIRITREXIM] | 92% | 97% | 68%
25 | COc1cc2cc(Cc3cnc(N)nc3N)ccc2c(OC)c1OC.Cl | 97% | 2% | 1%
26 | Cc1noc(C)c1-c1cccc(CNCc2cccc(-c3cccc(-c4nc5ccccc5[nH]4)c3)c2)c1.O=C(O)C(F)(F)F | 100% | 54% | 22%
27 | O=C(NCC1CCC(C(=O)NCc2cccc(C(F)(F)F)c2)CC1)c1ccc(O)c(-c2ccc(Cl)c(Cl)c2)c1 (centres undefined) | 98% | 41% | 5%
28 | Cc1nc(-c2cccc(NC(C)C(=O)Nc3cc(C(F)(F)F)ccc3N3CCOCC3)c2)cs1 (centres undefined) | 82% | 97% | 3%
29 | O=C(CC1NC(=O)c2ccccc21)Nc1ccc(-c2ccc(-c3nc4cc(C(F)(F)F)ccc4[nH]3)cc2)cc1 (centres undefined) | 87% | 70% | 39%
30 | CN(C)CCCNc1c2ccccc2nc2ccccc12 | 91% | 4% | 31%
31 | Cc1cc(N[C@@H](Cc2ccccc2)C(=O)NCCc2ccccc2)nc(NCCOc2ccccc2)n1.O=C(O)C(F)(F)F | 95% | 14% | 10%
32 | CCOCCCn1c(=N)c(C(=O)NC(C)c2ccccc2)cc2c(=O)n3cccc(C)c3nc21 (centres undefined) | 95% | 31% | 24%
33 | Oc1ccc(Cl)cc1CN1CCC2(CCCN(CC3CCC3)C2)C1 (centres undefined) | 100% | 94% | 5%
34 | O=C(NC1CC1c1ccccc1)N(CCCn1ccnc1)Cc1csc(-c2ccc(CNCc3ccccc3)cc2)n1.O=C(O)C(F)(F)F (centres undefined) | 96% | 20% | 6%
35 | CC(C)c1ccc(OCC(O)CN(CCN2CCOCC2)C(=O)Nc2ccc(Br)cc2)cc1.O=C(O)C(F)(F)F (centres undefined) | 98% | 44% | 6%
36 | COc1ccc(C=NN=c2cc[nH]c3ccccc23)c2ccccc12 | 100% | 98% | 27%
37 | CCOc1ccc(C2CCN(CCCCNC(=O)c3ccc(NC(=O)c4ccc(Cl)cc4)cc3)CC2)c(OCC)c1.Cl | 100% | 95% | 14%
38 | CCN(CC)CCN(Cc1ccc(-c2ccc(Br)cc2)cc1)C(=O)Cn1c(CCc2cccc(F)c2F)nc(=O)c2ccccc21.O=C(O)C(O)C(O)C(=O)O | 98% | 74% | 37%
39 | Cc1nn(CC(O)Cn2c3ccc(Br)cc3c3cc(Br)ccc32)c(C)c1Br (centres undefined) | 98% | 81% | 4%
40 | CC1CN(c2cnn(Cc3ccc(NC(=O)Nc4ccc(-c5ccccc5)cc4)cc3)c(=O)c2Cl)CC(C)N1.O=C(O)C(F)(F)F (centres undefined) | 100% | 46% | 82%
41 | CCCN(Cc1nnc(-c2cccs2)o1)C(=O)C1COc2ccccc2O1 (centres undefined) | 87% | 49% | 1%
42 | CN(C)CC(O)C(c1ccccc1)c1cccc(Br)c1.Cl (centres undefined) | 98% | 9% | 22%

Row | Structure (SMILES) | Inhibition (Plasmodium falciparum [1]) | Inhibition (Plasmodium falciparum [2]) | Inhibition (HepG2)
43 | COc1ccc(-c2ccc(CNC3Cc4ccccc4C3)cc2)cc1S(=O)(=O)NCCN1CCCC1.O=C(O)C(F)(F)F | 100% | 99% | 30%
44 | CN1CCN(CCCCNc2c3ccccc3nc3ccccc23)CC1 | 100% | 0% | 37%
45 | CCC(C)NC(=O)Nc1ccc(-c2cccc(-c3nc4cc(C(F)(F)F)ccc4[nH]3)c2)cc1 (centres undefined) | 97% | 0% | 45%
46 | Cc1ccc(-c2nn3c(O)c4c(nc3c2C)CCCC4)cc1 | 97% | 87% | 16%
47 | Cc1ccc(NC(=O)Nc2ccc(Cl)c(C(F)(F)F)c2)cc1-c1ccc(C(=O)NCCN2CCOCC2)cc1 | 98% | 31% | 52%
48 | COc1cccc(O)c1CN1CCC2(CCCN(Cc3ccc(F)cc3)C2)C1 (centres undefined) | 98% | 72% | 21%
49 | COc1ccc(-c2cccc(NC(=O)c3ccc(Cl)cc3)c2)cc1CN1CCCC1.O=C(O)C(F)(F)F | 97% | 52% | 55%
50 | CCC(C)(C)c1ccc(Oc2ccc(NC(=O)Nc3ccc(Cl)c(Cl)c3)cc2)cc1 | 98% | 97% | 13%
51 | Cc1ccc2c(=NN=CC=Cc3ccccc3)cc(C)[nH]c2c1 | 92% | 13% | 3%
52 | Cl.O=c1cc(NCCCNC2CCOc3c(I)cc(Cl)cc32)[nH]c2ccccc12 (centres undefined) | 96% | 48% | 0%
53 | CC(C)CNCc1ccc(-c2cccc(CN(C(=O)NCCc3ccccc3)C3CCN(Cc4ccccc4)CC3)c2)cc1.O=C(O)C(F)(F)F | 100% | 94% | 91%
54 | O=C(NCc1cccc(F)c1)c1ccc(O)c(-c2cc(Cl)cc(Cl)c2)c1 | 99% | 99% | 0%
55 | O=c1[nH]c2c(cc1CNC1CCCCC1)c(-c1cccc(F)c1)nn2-c1ccccc1 | 95% | 89% | 6%
56 | COCCNCc1cccc(-c2ccc3c(Nc4cc(O)c(Cl)cc4F)ccnc3c2)c1 | 100% | 79% | 0%
57 | CC(CN1CCN(C)CC1)C(=O)Nc1cccc(-c2cccc(-c3nc4cc(F)ccc4[nH]3)c2)c1 (centres undefined) | 100% | 78% | 23%
58 | O=C1c2cc(I)ccc2SC1c1ccccc1 (centres undefined) | 96% | 98% | 0%
59 | CCC(C)c1ccc(NC(=O)Nc2ccnc3ccccc23)cc1.Cl (centres undefined) | 98% | 42% | 27%
60 | O=C(c1cccc(-c2cccc(-c3nc4cc(F)ccc4[nH]3)c2)c1)N1CCCCC1CN1CCC(O)C1 (centres undefined) | 90% | 100% | 36%
61 | CCCCN(CCCC)CCOc1cc2c(cc1OC)CCN2C(=O)/C=C/c1ccccc1Cl.Cl | 87% | 31% | 13%
62 | COc1cc(-c2nc(C(C)(C)CN)[nH]c2-c2ccncc2)ccc1Br.Cl | 97% | 95% | 17%
63 | CS(=O)(=O)c1cccc2sc(N3CCN(C(=O)c4ccc([N+](=O)[O-])o4)CC3)nc12 | 84% | 61% | 0%
